This passage reports inhibition results from PubChem BioAssay AID720700 (The Scripps Research Institute Molecular Screening Center, 2013).

Usually inhibition stands for the relative decrease from the control value, in per cent.

The structures appear in SMILES notation. Hit rate of the full screen: of about 370,000 compounds, about 3,100 (0.84%) were called active. No stated cut-off is given here; in the data, active means inhibition above about 9.5%; inactive means the rest. The sample as a whole holds a higher share of actives than the screen did.

The target of the assay is 1-phosphatidylinositol 4,5-bisphosphate phosphodiesterase gamma-1 (Homo sapiens) (UniProt P19174). Kind of assay: PLC-gamma1 enzyme inhibitors, primary screen, biochemical, fluorescence, purified enzyme (AID 720700). The conditions noted are these: purified PLC-gamma1, fluorogenic substrate, at 12.2 µM, active compounds read high.
1-phosphatidylinositol 4,5-bisphosphate phosphodiesterase gamma-1 (Homo sapiens), sequence (P19174 whole entry, looked up): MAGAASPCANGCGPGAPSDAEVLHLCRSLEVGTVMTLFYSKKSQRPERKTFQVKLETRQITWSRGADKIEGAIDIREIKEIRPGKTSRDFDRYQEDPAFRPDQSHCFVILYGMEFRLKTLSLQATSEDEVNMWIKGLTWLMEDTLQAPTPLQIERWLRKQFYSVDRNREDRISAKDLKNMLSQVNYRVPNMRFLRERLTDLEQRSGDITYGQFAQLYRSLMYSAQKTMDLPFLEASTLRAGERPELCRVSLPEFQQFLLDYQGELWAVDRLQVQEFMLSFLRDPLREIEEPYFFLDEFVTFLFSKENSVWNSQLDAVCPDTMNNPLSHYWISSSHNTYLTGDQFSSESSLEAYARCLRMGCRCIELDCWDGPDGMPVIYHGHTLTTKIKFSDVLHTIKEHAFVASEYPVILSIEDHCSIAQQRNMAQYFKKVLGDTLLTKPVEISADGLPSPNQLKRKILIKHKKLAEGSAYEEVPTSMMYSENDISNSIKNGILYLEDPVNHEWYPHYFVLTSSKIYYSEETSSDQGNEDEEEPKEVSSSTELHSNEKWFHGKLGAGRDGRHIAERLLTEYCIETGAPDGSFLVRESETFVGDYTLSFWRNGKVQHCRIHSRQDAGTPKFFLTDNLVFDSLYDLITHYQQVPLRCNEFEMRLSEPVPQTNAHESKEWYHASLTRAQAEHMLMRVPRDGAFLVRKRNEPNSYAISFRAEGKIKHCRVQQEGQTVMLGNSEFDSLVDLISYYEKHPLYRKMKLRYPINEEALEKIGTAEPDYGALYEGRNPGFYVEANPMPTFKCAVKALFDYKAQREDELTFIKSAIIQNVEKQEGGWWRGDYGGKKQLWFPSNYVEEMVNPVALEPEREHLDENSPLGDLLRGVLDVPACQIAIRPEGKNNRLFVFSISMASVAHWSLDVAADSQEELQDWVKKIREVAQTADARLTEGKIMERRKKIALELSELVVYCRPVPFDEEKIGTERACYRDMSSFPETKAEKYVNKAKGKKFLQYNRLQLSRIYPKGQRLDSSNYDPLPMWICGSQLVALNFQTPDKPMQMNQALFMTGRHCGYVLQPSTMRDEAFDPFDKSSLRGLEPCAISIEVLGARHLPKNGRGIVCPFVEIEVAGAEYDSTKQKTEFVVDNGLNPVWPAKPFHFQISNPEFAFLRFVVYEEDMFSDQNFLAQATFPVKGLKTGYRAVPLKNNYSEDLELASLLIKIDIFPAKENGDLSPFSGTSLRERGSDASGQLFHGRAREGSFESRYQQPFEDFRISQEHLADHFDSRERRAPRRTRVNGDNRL
For the compound `O=C1c2ccccc2S(=O)(=O)N1Cc1c(F)cccc1Cl`, the inhibition was -1.51% (inactive). The result for `C=CCN1[C@H](CC(C)C)COc2cccc(N3CCCC3)c2S1(=O)=O` reads -4.7% (inactive). The result for `NC(c1csc(NC(=O)Nc2cccc(C(F)(F)F)c2)n1)C1CCCCC1` (centres undefined) reads 6.49% (inactive); that for `Cc1nc(-c2ccc(F)cc2)c(CC(=O)N2CCN(S(=O)(=O)c3ccc(F)cc3)CC2)s1`, 12.6% (active); that for `COc1ccc(Cn2ccc3ccc(-c4ccc5ccn(Cc6ccccc6C)c5c4)cc32)cc1`, -65% (inactive). The result for `Cc1cccc(NS(=O)(=O)c2ccc(C)c(C(=O)NCC(c3ccccc3)N(C)C)c2)c1` (centres undefined) reads 2.63% (inactive). Turning to `COc1ccc(N2CCN(CCNS(=O)(=O)c3ccc([N+](=O)[O-])cc3)CC2)cc1`, the inhibition was -0.14% (inactive). The result for `Cc1cc(C)n2ncc(C(=O)Nc3ccc4c(c3)OCCO4)c2n1` reads -0.99% (inactive); that for `Cc1c(C(=O)c2cccc([N+](=O)[O-])c2)c2ccccn2c1CCC#N`, 11.7% (active); that for `O=C(CN1CCN(S(=O)(=O)c2ccc(F)cc2)CC1)NC1CC1`, -1.88% (inactive). The result for `Nn1cnnc1N/N=C/c1cc([N+](=O)[O-])c(Cl)cc1Cl` reads 13.2% (active); that for `Cc1cc(C(=O)NN=C/C=C/c2ccco2)n[nH]1`, -16.7% (inactive); that for `CC(C)CNc1cccc2c1S(=O)(=O)N(Cc1cn(Cc3ccccc3C(F)(F)F)nn1)Cc1ccccc1O2`, -4.63% (inactive).

Regarding `C=CCOc1ccc(Cl)cc1CNCCCN1CCOCC1`, the inhibition is 10.7% (active). The result for `CCCCC(=O)N[C@@H]1CC[C@@]23CCCN2C(=O)CCC[C@H]3[C@H]1C` reads 0.85% (inactive); that for `Cc1cccc(NC(=O)C[C@H]2CC[C@H]3[C@@H](COc4ccc(NC(=O)Nc5ccccc5)cc4C(=O)N3C)O2)c1`, 3.76% (inactive).

`O=S1(=O)c2c(NCc3ccco3)cccc2Oc2ccccc2CN1Cc1cn(Cc2cccc(C(F)(F)F)c2)nn1`: the inhibition is -41.1% (inactive).

Consider `CN1C[C@]2(C=C3CCCCC3n3c(=O)n(-c4ccccc4)c(=O)n32)N=C1NC(=O)c1ccccc1` (some centres undefined), for which the inhibition is -0.41% (inactive). Regarding `O=C(Nc1cccc([N+](=O)[O-])c1)Nn1cnnc1`, the inhibition is 10.4% (active). Consider `COC(=O)C[C@@H]1CC[C@@H]2[C@H](COc3ccc(NC(=O)c4cccc(F)c4)cc3C(=O)N2C)O1`, for which the inhibition is 12.8% (active). The result for `O=C(COc1ccc([N+](=O)[O-])cc1Cl)Nn1cnnc1` reads 2.5% (inactive). The result for `Cc1ccc(CN2CCCCC(NC(=O)C3CCCCC3)C2=O)cc1` (centres undefined) reads 7.08% (inactive). The result for `COc1ccc(NC(=O)CC2C(=O)NC3CCCCC3N2C(=O)c2ccc(F)cc2)cc1` (centres undefined) reads 0.91% (inactive); that for `C#CCCN([C@H](C(=O)OC)C(C)C)S(=O)(=O)c1ccc(F)cc1Br`, -1.82% (inactive).

Take `COC(=O)c1cccc(Cn2ccc3ccc(-c4ccc5ccn(C(=O)c6ccccc6C)c5c4)cc32)c1`: the inhibition is -16.3% (inactive). The result for `O=S(=O)(Nc1ccc(Oc2ncccn2)c(Cl)c1)c1ccc(F)cc1` reads 9.74% (active); that for `CCOC(=O)[C@]12CCCCC/C=C\1N(Cc1ccc(OC)cc1)C(=O)[C@H]2CC(=O)N1CCOCC1`, -0.42% (inactive); that for `CCOC(=O)[C@]12CCCCC/C=C\1N(Cc1ccc(OC)cc1)C(=O)[C@H]2CC(=O)NCCCN1CCCC1=O`, 1.96% (inactive). For `C[C@]12c3[nH]c4ccc(Cl)cc4c3CCN1C(=O)[C@@H](CC(=O)NCCCn1ccnc1)C[C@@H]2C(=O)N1CCOCC1`, the inhibition is 13.5% (active).

With `O=C(CSc1nc2ccccc2s1)N=Nc1c(O)[nH]c2ccccc12`, the inhibition is -0.8% (inactive). The result for `Cc1ccc(C(=O)N2CCCC2)c(F)c1F` reads 2.59% (inactive); that for `O=C(NCCCc1ccccc1)[C@H](Cc1ccccc1)NC1(C(=O)NCCc2c[nH]c3ccccc23)CCC1`, -0.08% (inactive). The result for `CCN(CC)Cc1cc(C(C)=O)ccc1O` reads 3.56% (inactive); that for `COCCCn1c(SCC(=O)Nc2ccccc2)nnc1-c1ccncc1`, -0.81% (inactive); that for `CCCCc1nc2ccccc2c(NC(=O)CN2CCN(C)CC2)c1CCC`, 31.4% (active). The result for `CCCCNC(=O)C[C@@H]1C(=O)N(CCc2ccc(Cl)cc2)C2=CCCC[C@]21C(=O)OCC` reads 1.96% (inactive).

As for `COCCCNC(=O)C1CC(=O)N(c2ccc(C)cc2)C1` (centres undefined), the inhibition is -0.12% (inactive). On to `COC[C@@H]1CCCN1c1ccc2c(c1)O[C@H](C)CCN(C1CC1)S2(=O)=O`, for which the inhibition was -1.38% (inactive). The result for `COCCCN(C(=S)Nc1c(C)cc(C)cc1C)C(C)c1ccncc1` (centres undefined) reads 12.6% (active); that for `Cc1ccc(CN2CC(C(=O)NNC(=O)Cn3ccc(C(F)(F)F)n3)CC2=O)cc1` (centres undefined), 2.76% (inactive); that for `Cc1ccccc1NC(=O)C1CCN(c2ncccn2)CC1`, -3.53% (inactive). The result for `COc1ccc(C(C)=O)cc1COc1ccc(Cl)c(C)c1` reads 2.04% (inactive); that for `C[C@H](CO)N1C[C@H](C)[C@@H](CN(C)C(=O)C2CCCCC2)OCc2cnnn2CCCC1=O`, 0.86% (inactive). The result for `C[C@H](C(=O)N(C)c1ccccc1)[C@@H](O)c1ccc2ccccc2c1` reads 16.5% (active); that for `Cc1ccc(-n2ncc3c2CC(C)(C)CC3NC(=O)Cc2c(C)noc2C)cc1` (centres undefined), 0.61% (inactive); that for `CC[C@@H](CCC(=O)N(c1ccccc1)c1ccccc1)C1CC1`, -1.13% (inactive). With `C[C@H]1CCC/C=C/C(=O)c2c(O)cc(O)cc2CC(=O)O1`, the inhibition was -3.4% (inactive). The result for `CC(C)CC1C(=O)N(Cc2cn(CC3CCCCC3)nn2)CCS(=O)(=O)N1Cc1ccc(-c2ccc(Cl)cc2)cc1` (centres undefined) reads 1.82% (inactive); that for `COc1ccc(-n2ncc3c2CC(C)(C)CC3NC(=O)CCc2c(C)nn(C)c2C)cc1` (centres undefined), 2.97% (inactive); that for `COc1ccc(N2CC(C(=O)NCCS(=O)(=O)N3CCN(c4ccccc4)CC3)CC2=O)cc1` (centres undefined), 4.62% (inactive). The result for `COC(=O)[C@]12C[C@H](CC(=O)N3CCN(C(=O)C4CC4)CC3)C(=O)N(CCC3=CCCCC3)C1=C[C@H](C(C)C)O[C@@H]2C1CC1` reads -0.79% (inactive); that for `C=CCN(Cc1ccc2c(c1)OCO2)C(C#CC1CC1)C(C)(C)C` (centres undefined), -0.25% (inactive); that for `C=CCN1C(=O)[C@@H](CC(=O)N2CCN(C(=O)OCC)CC2)[C@]2(C(=O)OCC)CCCCC/C=C/12`, -1.67% (inactive). Take `CC(=O)Cn1cnc2c(cnn2-c2ccccc2)c1=O`: the inhibition was 0.74% (inactive). The result for `COc1ccc(C2C(C(C)=O)=C(O)C(=O)N2CCc2c[nH]c3ccccc23)cc1` (centres undefined) reads 0.47% (inactive); that for `CCOC(=O)C1CCN(C(=O)c2cccc(S(=O)(=O)N(CC)c3ccccc3)c2)CC1`, 1.63% (inactive).

Consider `CCOc1ccccc1NC(=O)CCN1CCN(S(=O)(=O)c2ccc(OC)cc2)CC1`, for which the inhibition is 10.4% (active).

For `Cc1ccc(C2=CCN(C)C(=O)N2c2ccc(Cl)cc2)cc1`, the inhibition was -0.42% (inactive). The result for `COc1ccccc1C(=O)NC1CCCCN(C(C)C)C1=O` (centres undefined) reads 2.47% (inactive); that for `C/C(CC(C)C)=N\Oc1nc(C)cc(C)n1`, 9.91% (active); that for `C=CCN(c1ccc(C(N)=O)cc1)S(C)(=O)=O`, 2.1% (inactive). With `Cc1cccc(C)c1NC(=O)CN1C(=O)C(C)Oc2ccccc21` (centres undefined), the inhibition was 1.55% (inactive). `COc1ccc(NC(=O)N2CCCC2C(=O)NCc2ccccc2Cl)cc1` (centres undefined): the inhibition is -0.63% (inactive). The result for `CCn1c(=O)n2n(c1=O)[C@@]1(C=C3CCCC[C@H]32)N=C(NC(=O)c2ccccc2)N(Cc2ccccc2)[C@H]1Cc1ccccc1` reads -12.3% (inactive); that for `CC(=O)C1=C(O)C(=O)N(c2cccnc2)C1c1ccc([N+](=O)[O-])cc1` (centres undefined), 11.3% (active); that for `O=[N+]([O-])c1cc(C(F)(F)F)ccc1NCCc1ccncc1`, -0.57% (inactive). Turning to `CC(=O)c1ccc(N2CCN(CC(=O)Nc3ccccc3N3CCOCC3)CC2)cc1`, the inhibition was -2.41% (inactive). Consider `COC(=O)CC1CCc2cc(C)cc(C(CC(C)C)NC(=O)[C@H](CC(C)C)NC(=O)OCc3ccccc3)c2O1` (some centres undefined), for which the inhibition is -1.26% (inactive).

For `O=C(CSc1nnc(-c2ccccc2)n1Cc1ccco1)Nc1ccccc1-c1ccccc1`, the inhibition is 8.54% (inactive). The result for `C=CCN1[C@@H](Cc2ccccc2)COc2cccc(N3CCSCC3)c2S1(=O)=O` reads 1.11% (inactive); that for `COc1ccccc1C(=O)N1CCNC(=O)C1CC(=O)Nc1ccc(Cl)cc1` (centres undefined), 7.83% (inactive); that for `C[C@@H](NC(=O)c1ccccc1OCC(=O)Nc1ccc(I)cc1)C(=O)N(C)Cc1ccccc1`, -0.29% (inactive). The result for `Cc1cc(NC(=O)CN2C(=O)NC(CC(C)C)C2=O)no1` (centres undefined) reads 10.2% (active). The result for `COC(=O)C1CN(CC(C)C)CCS(=O)(=O)N1Cc1ccc(C)cc1` (centres undefined) reads 2.01% (inactive); that for `COc1ccc2[nH]c3c(c2c1)CCN1C(=O)C(CC(=O)NCCc2ccccn2)C[C@H](C(=O)N2CCOCC2)[C@@]31C` (some centres undefined), 0.01% (inactive). `O=C1C(=O)N(Cc2ccc(-c3ccsc3)cc2)c2ccc(OC(F)(F)F)cc21`: the inhibition was -5.5% (inactive).

For the compound `CSc1ccccc1NC(=O)c1cc(Cl)sc1Cl`, the inhibition is 3.13% (inactive). The result for `FC(F)(F)c1cccc(Cn2ccc3ccc(-c4ccc5ccn(Cc6ccccc6)c5c4)cc32)c1` reads -66.4% (inactive). For `COC(=O)[C@H](C(C)C)N1CCc2nnn(Cc3ccc(C)cc3)c2-c2ccccc2S1(=O)=O`, the inhibition is 0.55% (inactive). The result for `CCCc1nc2oc3c(OCC)ncnc3c2c2c1COC(C)(C)C2` reads 2.49% (inactive); that for `O=S1(=O)c2c(cccc2N2CC[C@H](O)C2)O[C@@H]2CCN1C2`, -2.5% (inactive). Turning to `O=C(CSc1nc2ccccc2n1Cc1ccccc1Cl)N/N=C\c1c[nH]c2ccccc12`, the inhibition was 1.37% (inactive). Take `CN(CCc1ccccc1)C(=O)Cn1nc(-c2ccccc2)ccc1=O`: the inhibition was 1.49% (inactive). In the case of `CC(=O)N1CCCN(C2=Nc3ccccc3Sc3ccccc32)CC1`, the inhibition was 0.02% (inactive). The result for `COC(=O)[C@]12C[C@H](CC(=O)NCc3cccs3)C(=O)N(CCc3ccc(OC)c(OC)c3)C1=C[C@H](C(C)C)O[C@@H]2C1CC1` reads 0.22% (inactive); that for `C=CCN1C(=O)[C@@H](CC(=O)NCCCCc2ccccc2)[C@]2(C(=O)OCC)CCCCC/C=C/12`, -0.06% (inactive); that for `CCOC(=O)C1CCN(C(=O)c2ccccc2N(C)S(=O)(=O)c2ccccc2)CC1`, 12.6% (active).

`O=C(c1c[nH]c2ccccc12)N1CCC(Oc2cccnc2)CC1`: the inhibition is 5.31% (inactive). Turning to `CCCOc1ccc(Oc2c(Cl)cnn(Cc3cccc4ccccc34)c2=O)cc1`, the inhibition is -1.93% (inactive).
